High-throughput results deposited in PubChem BioAssay by National Center for Advancing Translational Sciences (NCATS).
The list is not random: actives were taken first. Their share in the collection is about 21%.
AMA1-RON2 inh: AMA1-RON2 (P. falciparum) interaction inhibition; AlphaScreen AMA1-biotinylated RON2 peptide binding; Potency, µM (series often up to 58.2 µM), without a hit: at the top dose activity change, negative = inhibition, most hits filed as inhibitors; 0.2% of 360,000 active; AID 720542;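 also: potency is read from the fitted curve at half-maximal effect; 0% = vehicle wells and -100% = peptide control; nearly all actives have a fitted effect of over 45% in size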
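AMA1 (3D7) with his tag at 25 nM final met compounds first, then biotinylated RON2 peptide at 25 nM; detection used donor plus acceptor beads, 10 µg/mL apiece, read by AlphaScreen after 30 min at room temperature.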
HCV inh: blocks hepatitis C virus; Huh7.5.1 HCVcc-Cre infection, luciferase reporter, 44 h; Potency, µM (doses to about 41.8 µM), inactives show at the highest dose activity change, negative = inhibition, hits mostly inhibitors; 3.4% of 340,000 active; AID 651820; also: potency is read from the fitted curve at half-maximal effect; % is scaled to controls: 0 for no effect and ±100 for the full control effect
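1,000 cells/well; 4 h culture; + compound; + HCVcc-Cre (~0.5 moi); 44 h; luciferase substrate, RT 15 min; read 15 sec.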
Shiga toxin inh: blocks Shiga toxin action in Vero cells; 9.2% of 290,000 active; inhibition, % at 38.7 µM; Vero cells, Shiga toxin protein synthesis inhibition reporter; in the data active = inhibition mostly above about 28%, no sharp cut-off; inactive = mostly below about 43%; also: 0% is about no effect
Cycloheximide cs: counter-screen hit for Shiga toxin inhibitors, cycloheximide; cell reporter, cycloheximide protein synthesis inhibition counterscreen; max response, %; 12% of 300,000 active; AID 2314; in the data active = max response mostly above about 13%, no sharp cut-off; inactive = mostly below about 14%; also: read at 38.3 µM for the half of the compounds with a filed dose; 0% is about no effect
Pf growth 48h: P. falciparum growth inhibition at 48 hours (one generation) | 5.9% of 310,000 active | Potency, µM (top dose mostly 28.7 µM), without a hit: at the top dose activity change, negative = inhibition, hits mostly inhibitors | AID 504832 | P. falciparum luciferase growth in erythrocytes, 48 h; also: potency is read from the fitted curve at half-maximal effect; % is scaled to controls: 0 for no effect and ±100 for the full control effect
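Read-out is firefly luciferase luminescence from an integrated reporter in P. falciparum, so falling signal marks reduced parasite growth. Infected erythrocytes were at 2% hematocrit and 0.1% parasitemia (final) in Albumax-supplemented RPMI 1640.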
Pf growth 96h: inhibits malaria parasite growth, 96 h; P. falciparum luciferase reporter growth, 96 h; Potency, µM (titrated, usually from 28.7 µM), inactives show at the top dose activity change, negative = inhibition, actives largely listed as inhibitors; 6.9% of 320,000 active; also: potency is read from the fitted curve at half-maximal effect; % is scaled to controls: 0 for no effect and ±100 for the full control effect
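Parasite growth measured via integrated firefly luciferase reporter in P. falciparum. Infected erythrocytes at 2% hematocrit, 0.05% parasitemia final were treated 96 hours at 37 C under 5% CO2, and luminescence was read.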
Numbers without * were called inactive; ? = inconclusive; / = not tested or not shown. Unless noted, calls follow the shape of the dose curve; as a rule, active = well fitted curve in the direction sought with a large enough effect; inconclusive = small, poorly fitted or top-dose-only effect, or another doubt; inactive = no such curve, though single readings can be large; an effect the other way counts as inactive or inconclusive.

SMILES	AMA1-RON2 inh	HCV inh	Shiga toxin inh	Cycloheximide cs	Pf growth 48h	Pf growth 96h
O=C(Nc1nc2ccc(F)cc2s1)C1CCN(S(=O)(=O)c2cc([N+](=O)[O-])ccc2Cl)CC1	-11%	32µM*	52*	34*	?	?
O=C(O)CSC(=S)N1CCCC1	-11%	12%	4	-1	3%	28%
COc1ccc(-n2ccc(=O)c3c2CCCC3=O)cc1	2%	-14%	-19	8	-4%	-18%
CC(C)(C)C1CCC(=O)N(CCOc2ccccc2)CC1 (stereo not drawn)	-1%	8%	43*	28*	52%	-28%
Cc1c(N=O)c(-c2ccccc2)n(O)[n+]1[O-]	5%	/	/	/	/	/
O=C(O)c1ccc(NNC(=S)Nc2cc(C(F)(F)F)ccc2Cl)cc1	83%	23%	59*	36*	152%	404%
COc1ccc(Cc2nnc(Nc3ccc(Cl)cc3)[nH]c2=O)cc1	-2%	16%	16	18*	?	?
O=c1[nH][nH]c2c(N=Cc3ccccc3O)ccc(F)c12	11µM*	2%	-21	-3	?	-19%
Cc1c(OC(C)C(=O)NCc2ccncc2)ccc2c3c(c(=O)oc12)CCCC3 (stereo not drawn)	2%	?	-3	-1	?	9.3µM*
CC(SCC(=O)Nc1ccc(F)cc1)c1nc2ccccc2c(=O)[nH]1 (stereo not drawn)	9%	1%	-7	1	?	0%
O=C(Nc1ncccc1O)c1ccc(S(=O)(=O)NCc2ccco2)cc1	44%	/	/	/	/	/
Cn1cccc1C(=O)NC(=O)COC(=O)C12CC3CC(CC(O)(C3)C1)C2	12%	13%	53*	43*	/	181%
COc1ccc(S(=O)(=O)Nc2cccc3c2O[C@H](CN(C)C(=O)Nc2ccc(C(F)(F)F)cc2)[C@@H](C)CN([C@H](C)CO)C3=O)cc1	-10%	-24%	/	/	/	/
COc1ccc(C(=O)Nc2cc(C(=O)NCCc3ccccc3)ccc2Cl)cc1	-4%	8.9µM*	35	29*	-2%	/
Cc1nn(-c2ccccc2)c(N2CCCC2)c1/C=N/NC(=O)c1cc(-c2ccccc2)nc2ccccc12	-2%	?	6	1	?	?
CN1CN(C)c2cccc3cccc1c23	-28%	-10%	-11	0	?	4.1µM*
O=C(NNC(=O)c1cc(-c2ccccc2)nc2ccccc12)Nc1cccc(Cl)c1	49%	?	-18	-3	-21%	/
COc1ccc(CCN2CC(C(=O)N(C)Cc3c(C)n[nH]c3C)CCC2=O)cc1 (stereo not drawn)	1%	5%	-1	-3	2%	?
COc1ccc2[nH]c3c(N4CC(C)OC(C)C4)ncnc3c2c1 (stereo not drawn)	2%	-22%	-8	9	/	?
CC(=O)Nc1c(I)cc(I)c(C(=O)O)c1I	/	/	/	/	-15%	-18%
CN(C)S(=O)(=O)c1ccc(C(=O)Nc2cc(S(=O)(=O)Nc3ccccc3Cl)ccc2N2CCCCC2)cc1	5%	?	9	-5	2.3µM*	1.3µM*
CC(C)c1ccc2oc(=O)cc(CN3CCN(c4ccccc4)CC3)c2c1	-9%	-7%	21	-4	13µM*	?
Cc1cc2c(cc1C)-n1nnnc1C(N1CCN(CC(=O)NC(C)C)CC1)C(=O)N2 (stereo not drawn)	1%	/	/	/	/	/
COc1cc(C(=O)N=c2sc3ccccc3n2C)cc(OC)c1OC	-1%	-26%	7	16	-13%	?
Nc1cc(=O)[nH]c(=O)n1CCc1ccccc1	20%	6%	10	3	?	?
Fc1ccccc1NC(=S)NCc1ccc2c(c1)OCO2	1%	15%	23	9	9%	?
